Experimental data: ChEMBL document CHEMBL4513146, “CO-ADD screening of Karazin Kharkiv National University (Ukraine) compounds”
Results with a measured potency or affinity are listed apart.

Tested on: Klebsiella pneumoniae
Details: Concentration 32 ug.mL-1;; ASSAY_TEST Inhibition of Bacterial Growth; detection method Absorption (OD600); MEDIA CAMHB; plate type 384well; NBS; CORNING #3640; time 18 hr

| Compound | Inhibition [%] |
| --- | --- |
| CSc1cccc(NC(=O)Cn2nc3c(SCc4ccc(Cl)cc4)nccn3c2=O)c1 | 7.71 |
| Cc1ccc(-n2ccn3c(=O)n(Cc4cccc(Cl)c4)nc3c2=O)cc1C | 2.85 |
| COc1ccccc1NC(=O)Cn1c(=O)c2nnc(C(C)C)n2c2ccccc21 | 6.56 |
| Cc1cccc(C)c1NC(=O)CSc1nnc2c3cc(-c4ccc(F)cc4)nn3ccn12 | -6.3 |
| CCc1ccc(N(Cc2ccc(C)cc2)S(=O)(=O)c2cccn3c(CC)nnc23)cc1 | 2.26 |
| Cc1ccc(Cn2nc3c(=O)n(-c4cccc(F)c4)ccn3c2=O)cc1 | 1.12 |
| Cc1ccc(NC(=O)Cn2nc3ccc(SC(C)(C)C)nn3c2=O)c(Cl)c1 | 7.92 |
| Cc1ccc(Cl)cc1NC(=O)Cn1nc2c(N3CCOCC3)nc3ccccc3n2c1=O | 0.47 |
| COc1cccc(Oc2nccn3c(=O)n(CC(=O)Nc4ccc(OC)c(Cl)c4)nc23)c1 | 9.28 |
| O=C(Cn1nc2ccc(Sc3cccc(F)c3)nn2c1=O)Nc1cccc(C(F)(F)F)c1 | 3.15 |
| CCc1nnc2c(=O)n(CC(=O)Nc3ccc(C#N)cc3)c3ccccc3n12 | 5.17 |
| COc1cccc(Oc2nccn3c(=O)n(CC(=O)Nc4ccccc4C(F)(F)F)nc23)c1 | 12.08 |
| Cc1nnc2c(SCC(=O)Nc3ccc(C#N)cc3)nc3ccccc3n12 | 5.06 |
| CC(C)c1ccc(N(Cc2cc(F)cc(F)c2)S(=O)(=O)c2cccn3cnnc23)cc1 | 4.84 |
| COc1ccc(NC(=O)Cn2nc3ccc(SCc4ccc(Cl)cc4)nn3c2=O)cc1Cl | -2.5 |
| Cc1ccc(-c2ccc3nn(CC(=O)Nc4ccc(C#N)cc4)c(=O)n3n2)cc1C | 8.41 |
| Cc1ccc(NC(=O)Cn2nc3c(Oc4ccccc4)nccn3c2=O)c(Br)c1 | -5.15 |
| O=c1c2nnc(SCc3ccc(F)cc3)n2ccn1-c1ccc(Br)cc1 | 4.74 |
| CCCCOc1ccc(-c2cc3c4nnc(SCC(=O)Nc5ccccc5F)n4ccn3n2)cc1 | -0.1 |
| CCCCc1ccc(NC(=O)Cn2nc3c(Sc4ccccc4CC)nccn3c2=O)cc1 | -8.8 |

| Compound | Inhibition [%] |
| --- | --- |
| CC(C)CCn1c(=O)c2ccc(C(=O)NC3CCCC3)cc2n2c(=O)n(CC#N)nc12 | 12.37 |
| Cc1ccc(NC(=O)Cn2c(=O)c3nnc(C)n3c3ccccc32)cc1C | 6.79 |
| CCc1ccc(N(Cc2ccccc2)S(=O)(=O)c2cccn3c(CC)nnc23)cc1 | 8.89 |
| O=c1c2sccc2n2c(=O)n(Cc3ccc(F)cc3)nc2n1CCc1ccccc1 | 5.57 |
| Cc1cccc(NC(=O)Cn2nc3c(SCc4ccc(Cl)cc4)nccn3c2=O)c1C | 15.65 |
| CCOc1ccc(-n2ccn3c(SCC(=O)Nc4ccc(C)cc4Cl)nnc3c2=O)cc1 | 9.51 |
| Cc1ccc(Nc2cc(C)n3c(=O)n(Cc4cc(=O)n5ccccc5n4)nc3n2)cc1F | 9.15 |
| COc1cccc(NC(=O)Cn2nc3ccc(SCc4ccc(Cl)cc4)nn3c2=O)c1 | 6.69 |
| Cc1ccc(NC(=O)Cn2nc3ccc(SC(C)(C)C)nn3c2=O)cc1C | 8.45 |
| O=C(CSc1nnc2c(=O)n(-c3ccccc3)ccn12)c1ccc(F)cc1 | 11 |
| O=C(Cn1nc2c(N3CCOCC3)nccn2c1=O)Nc1ccc2c(c1)OCO2 | 20.48 |
| O=C(Cn1nc2c(N3CCN(c4ccccc4)CC3)nccn2c1=O)Nc1ccc2c(c1)OCO2 | 5.9 |
| CCc1nnc2c(S(=O)(=O)N(Cc3ccc(F)cc3)c3ccc(Cl)cc3)cccn12 | 7.23 |
| COc1ccc(CNC(=O)Cn2nc3c4cc(-c5ccc(Cl)cc5)nn4ccn3c2=O)cc1 | 11.83 |
| COc1ccc(Cl)cc1NC(=O)Cn1nc2c(Sc3ccc(C)cc3C)nccn2c1=O | 5.33 |
| O=C(CSc1nnc2c(=O)n(-c3cccc(F)c3)ccn12)c1ccc(F)cc1 | 9.88 |
| CCOc1ccc(-n2ccn3c(SCC(=O)c4ccc(OC)c(OC)c4)nnc3c2=O)cc1 | 7.92 |
| CC(C)c1nnc2c(SCC(=O)Nc3ccc(Br)cc3)nc3ccccc3n12 | 6.82 |
| CC(C)CCNC(=O)CSc1nnc2c3cc(-c4ccccc4)nn3ccn12 | 15.29 |
